SMILES strings stand for the structures.

For the experiment, the system named is murine 3T3 fibroblasts. The experiment is described as follows: primary screen, percent viability or growth; higher = less effect of the substance. The procedure: Similarly, for measuring the cytotoxicity concentration (CC50) for 3T3 fibroblast cells, cultures were incubated with drugs for 72 hours and developed using Alamar Blue (Alamar Biosciences Inc, Sacramento, CA) as previously described.
As to `COc1cc(O)c(C(=O)c2ccccc2)cc1O`, the “Mammalian (3T3) cell % growth at 10 uM” value is given as 47.4%.
For the molecule `CC[C@@H]1/C=C/C=C/C[C@H](C)[C@@H](O)[C@](C)(O)C(=O)[C@H](C)[C@@H](O)[C@H](C)C(=O)[C@H](C)[C@@H](O)[C@H](C)/C=C/C(=O)O[C@H]2[C@@H](C)[C@@H](CC1)O[C@@]1(CC[C@@H](C)[C@@H](C[C@@H](C)O)O1)[C@@H]2C`, the “Mammalian (3T3) cell % growth at 10 uM” value was found to be 57.7%.
To `COc1cc2c(cc1OC)C1C(=O)c3c(cc4c(c3O)C=CC(C)(C)O4)OC1CO2` (centres unmarked) belongs 34.3%.
To `COc1cc2nc(N3CCN(C(=O)c4ccco4)CC3)nc(N)c2cc1OC.Cl` belongs 70.7%.
To `CCC1(O)C(=O)OCc2c1cc1n(c2=O)Cc2cc3cc(O)ccc3nc2-1` (centres unmarked) belongs 23.9%; to `CNC1CCC(c2ccc(Cl)c(Cl)c2)c2ccccc21.Cl` (centres unmarked), 100%.
As for `Cc1ccc(C(=O)C(C)CN2CCCCC2)cc1` (centres unmarked), the “Mammalian (3T3) cell % growth at 10 uM” value is recorded as 0.2%.
On to `CN1CCc2c(c3ccccc3n2Cc2ccccc2)C1.O=S(=O)(O)c1cccc2c(S(=O)(=O)O)cccc12`, for which the “Mammalian (3T3) cell % growth at 10 uM” value amounted to 100%.
Consider `COc1ccc(-c2cc(=O)c3ccccc3o2)cc1`, for which the “Mammalian (3T3) cell % growth at 10 uM” value is 100%.
To `NCCCCNCCCN` belongs 41%.
In the case of `C1CCC(C(CC2CCCCN2)C2CCCCC2)CC1.O=C(O)/C=C\C(=O)O` (centres unmarked), the “Mammalian (3T3) cell % growth at 10 uM” value was -0.2%.
Turning to `CC(C)=CCc1c2c(c3occ(-c4ccc(O)c(O)c4)c(=O)c3c1O)C=CC(C)(C)O2`, the “Mammalian (3T3) cell % growth at 10 uM” value turned out to be 4.1%.
To `COc1ccc2c(c1)[nH]c1c(C)nccc12` belongs 87.2%.
To `Cc1nc2ccccn2c(=O)c1CCN1CCC(C(=O)c2ccc(F)cc2)CC1` belongs 91.6%; to `COC(=O)CC1C2(C)CC34OC5(C)OC6(C7/C(=C(\OC)C(C)C)C(=O)OC(c8ccoc8)C7(C)C(OC(=O)C(C)C)C(OC)C6(O5)C13C)C(OC)C4(OC)C2OC(C)=O` (centres unmarked), 53.4%.
For the molecule `CN1CCC(=C2c3ccccc3CCc3sccc32)CC1.O=C(O)CC(O)C(=O)O`, the “Mammalian (3T3) cell % growth at 10 uM” value was 86.5%.
As to `CCC1(O)CC(OC2CC(N(C)C)C(O)C(C)O2)c2c(cc3c(c2O)C(=O)c2c(O)ccc(O)c2C3=O)C1C(=O)OC` (centres unmarked), the “Mammalian (3T3) cell % growth at 10 uM” value was 0.8%.
To `COc1ccc2cc1Oc1ccc(cc1)C[C@H]1c3c(cc4c(c3Oc3cc5c(cc3OC)CCN(C)[C@@H]5C2)OCO4)CCN1C` belongs 33.1%.
On to `O=c1c(-c2ccc(O)cc2)coc2cc(O)cc(O)c12`, for which the “Mammalian (3T3) cell % growth at 10 uM” value amounted to 100%.
The result for `O=c1cc(-c2ccccc2)oc2cc(O)cc(O)c12` reads 43%.
To `CCCCc1oc2ccccc2c1C(=O)c1cc(I)c(OCCN(CC)CC)c(I)c1.Cl` belongs 86.7%; to `COC(=O)c1cc(O)c(=O)c2c(O)c(O)ccc2c1`, 92.2%.
Regarding `COc1cc(/C=C/C(=O)N2CCC=CC2=O)cc(OC)c1OC`, the “Mammalian (3T3) cell % growth at 10 uM” value is 1%.
The result for `COc1ccc(Cc2nccc3cc(OC)c(OC)cc23)cc1OC.Cl` reads 93.1%; that for `c1ccc(-c2ccc(C(c3ccccc3)n3ccnc3)cc2)cc1` (centres unmarked), 93.6%; that for `CNCCC(Oc1ccc(C(F)(F)F)cc1)c1ccccc1.Cl` (centres unmarked), 100%.
The result for `Nc1nc(N)c2nc(-c3ccccc3)c(N)nc2n1` reads 72.7%; that for `CN(C)CCC=C1c2ccccc2CCc2ccccc21`, 100%; that for `Clc1ccc(C(OCCN2CCCCC2)c2ccccc2)cc1` (centres unmarked), 100%.
`CC(C)=CCc1c2c(c3occ(-c4ccc(O)cc4)c(=O)c3c1O)C=CC(C)(C)O2`: the “Mammalian (3T3) cell % growth at 10 uM” value is listed as 30.6%.
As to `C[C@@H]1C[C@@H]([C@H](O)CC2CC(=O)NC(=O)C2)C(=O)[C@@H](C)C1`, the “Mammalian (3T3) cell % growth at 10 uM” value is on record as 36.9%.
To `CC(=O)OC1CCC2(C)C3=C(CCC2C1(C)C)C1(C)CCC(C(C)CCC=C(C)C)C1(C)CC3` (centres unmarked) belongs 87.6%.

Values taken from publication PMC4102417.
